Experimental findings from PubChem BioAssay (NCATS) are described below.

Records with an inconclusive call do not appear. The source made the active and inactive calls. Calls follow the shape of the dose curve; as a rule, active = well fitted curve in the direction sought with a large enough effect; inconclusive = small, poorly fitted or top-dose-only effect, or another doubt; inactive = no such curve, though single readings can be large; an effect the other way counts as inactive or inconclusive.

The nature of the first experiment: Cell Viability - LYMP2-005 (AID 967).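 Also: plate controls were DMSO only for no effect and 92 µM tetraoctylammonium bromide control for full effect.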 Conditions: LYMP2-005 lymphoblastoid cell viability; series mostly up to 92.2 µM; activity change, negative = viability loss: at the top concentration. Summed up: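 CellTiter-Glo luminescence (cellular ATP) read-out; LYMP2-005 lymphoblastoid cells, 2500/well, 5 h pre-incubation, then 24 h compound exposure at 37 C in complete medium. Tetraoctylammonium bromide positive control; AC50 by standard Hill fit.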
Regarding `CCN(C(=O)N(CC)c1ccccc1)c1ccccc1`, the “activity change, negative = viability loss” value was -21.9% (inactive).

For `CCNc1cc(O)ccc1C`, the “activity change, negative = viability loss” value is -22.2% (inactive). In the case of `C=Cc1ccccn1`, the “activity change, negative = viability loss” value is 2.69% (inactive).

As to `CC(C)C(C)C`, the “activity change, negative = viability loss” value was -15.8% (inactive). For `CCCCC(=O)N(C)C`, the “activity change, negative = viability loss” value was 11.7% (inactive). Same read-out and setting: the figure for `Nc1cc(S(=O)(=O)O)ccc1O` is 4.7% (inactive); for `Cc1cccc2sc(N)nc12` it is 0.259% (inactive).

On to `BrC(Br)C(Br)Br`, for which the “activity change, negative = viability loss” value is 9.89% (inactive). For the molecule `O=P(O)(OCc1ccccc1)OCc1ccccc1`, the “activity change, negative = viability loss” value is 23.4% (inactive). The same measure, in the same setting: the figure for `CC(N)CN` (stereo not given) is 15.1% (inactive); for `Cc1ccc(N(C)C)cc1` it is 14.4% (inactive).

Consider `OCCO`, for which the “activity change, negative = viability loss” value was 20.1% (inactive). The same measure, in the same setting: the figure for `CCOC(=O)OCC` is 4.09% (inactive); for `Nc1cccc(C(F)(F)F)c1` it is -1.83% (inactive); for `ClCCl` it is -18.4% (inactive).

Consider `CN(C)CCCCl`, for which the “activity change, negative = viability loss” value was -7.71% (inactive). For the molecule `O=C(O)c1ccccc1Cl`, the “activity change, negative = viability loss” value was 13.2% (inactive). On the same count and under the same terms, the figure for `C=C(C)OC(C)=O` is 8.01% (inactive). On to `C1CCCC1`, for which the “activity change, negative = viability loss” value was 19.6% (inactive). The same measure, in the same setting: the figure for `Cc1cc(C)cc(O)c1` is 3.15% (inactive). Still for that read-out and setting: in the case of `CCC(O)C(C)(C)C` (stereo not given) it was -15.8% (inactive); in that of `CCCCCCCCC`, 3.62% (inactive). On the same count and under the same terms, the figure for `CCCCCCCCCCCCC1CO1` (stereo not given) is -3.99% (inactive); for `CC(=O)c1nccs1` it is 15.9% (inactive); for `Clc1ccc(Cl)c(Cl)c1Cl` it is -9% (inactive). As for `NC(=S)NNC(N)=S`, the “activity change, negative = viability loss” value was -3.25% (inactive). Same read-out and setting: the figure for `Cc1ccc(C(C)(C)C)cc1` is 3.41% (inactive); for `O=Cc1cccc(Br)c1` it is 21.4% (inactive); for `Cc1ccc(C)c(N)c1` it is 12% (inactive).

The next experiment can be described thus: Cell Viability - LYMP2-009 (AID 968).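 Also: 0% = DMSO alone and the full-kill end = tetraoctylammonium bromide at 92 µM; nearly all actives have a fitted effect of over 55% in size.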 Conditions: LYMP2-009 lymphoblastoid cell viability; series mostly up to 92.2 µM; activity change, negative = viability loss: at the top concentration.
Consider `CCN(C(=O)N(CC)c1ccccc1)c1ccccc1`, for which the “activity change, negative = viability loss” value was -12.5% (inactive). Consider `CCNc1cc(O)ccc1C`, for which the “activity change, negative = viability loss” value was -6.81% (inactive). Regarding `Cc1ccc(C(=O)O)cc1`, the “activity change, negative = viability loss” value is 5.02% (inactive).

Take `C=Cc1ccccn1`: the “activity change, negative = viability loss” value was -13.8% (inactive). In the case of `CC(C)C(C)C`, the “activity change, negative = viability loss” value was -9.72% (inactive).

Regarding `Nc1cc(S(=O)(=O)O)ccc1O`, the “activity change, negative = viability loss” value is 1.84% (inactive).

Consider `O=C1OC(=O)c2c(Br)c(Br)c(Br)c(Br)c21`, for which the “activity change, negative = viability loss” value was 0.0857% (inactive). Regarding `Cc1cccc2sc(N)nc12`, the “activity change, negative = viability loss” value is -10.2% (inactive). As to `CN(C)c1cccc(O)c1`, the “activity change, negative = viability loss” value is -6.8% (inactive). Turning to `BrC(Br)C(Br)Br`, the “activity change, negative = viability loss” value is 1.47% (inactive). Still for that read-out and setting: the figure for `CC(=O)c1ccccn1` is 0.649% (inactive); for `O=P(O)(OCc1ccccc1)OCc1ccccc1` it is -0.914% (inactive). `OC1CCCC1`: the “activity change, negative = viability loss” value is -1.37% (inactive). On the same count and under the same terms, the figure for `Cc1ccc(N(C)C)cc1` is -1.64% (inactive); for `OCCO` it is -7.88% (inactive).

Take `CCOC(=O)OCC`: the “activity change, negative = viability loss” value is 5.26% (inactive). In the case of `Nc1cccc(C(F)(F)F)c1`, the “activity change, negative = viability loss” value was -5.25% (inactive).

Take `ClCCl`: the “activity change, negative = viability loss” value was -3% (inactive).

Turning to `CN(C)CCCCl`, the “activity change, negative = viability loss” value is -3.9% (inactive). Same read-out and setting: in the case of `CC(=O)c1cccc([N+](=O)[O-])c1` it was -10.9% (inactive). The same measure, in the same setting: the figure for `O=C(O)c1ccccc1Cl` is -7.45% (inactive); for `CSCCC=O` it is -12.4% (inactive); for `C=C(C)OC(C)=O` it is 2.4% (inactive).

As to `C1CCCC1`, the “activity change, negative = viability loss” value is -0.655% (inactive). Still for that read-out and setting: in the case of `Cc1cc(C)cc(O)c1` it was 3.4% (inactive). Take `CCC(O)C(C)(C)C` (stereo not given): the “activity change, negative = viability loss” value is 7.49% (inactive). For the molecule `CCCCCCCCC`, the “activity change, negative = viability loss” value is 3.92% (inactive). On the same count and under the same terms, in the case of `CCCCCCCCCCCCC1CO1` (stereo not given) it was -7.33% (inactive); in that of `CC(=O)c1nccs1`, -3.3% (inactive); in that of `Clc1ccc(Cl)c(Cl)c1Cl`, -1.07% (inactive). With `CC/C=C/C#N`, the “activity change, negative = viability loss” value was -7.02% (inactive).

Consider `NC(=S)NNC(N)=S`, for which the “activity change, negative = viability loss” value is -2% (inactive). In the case of `Cc1ccc(C(C)(C)C)cc1`, the “activity change, negative = viability loss” value was 2.56% (inactive). On the same count and under the same terms, in the case of `O=Cc1cccc(Br)c1` it was 2.66% (inactive); in that of `Cc1ccc(C)c(N)c1`, -0.125% (inactive). The same measure, in the same setting: the figure for `CC(C)c1ccccc1` is -0.0229% (inactive).
